Assay results published in PubChem BioAssay.
A number with no mark means an inactive call. For part of these data: Entries with a potency or affinity are not part of this list. Active and inactive are the calls of the source. Unless noted, the rule behind the calls is not given here.

Columns and labels:
[1] = antimalarial activity against Dd2 strain (AID 2302;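 active = growth inhibition above 50% at the single 2 µM test dose, taken to imply half-maximal potency below 2 µM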;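 note: 0% = DMSO untreated growth and 100% = chloroquine plus artemisinin killed control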); conditions: P. falciparum Dd2 in RBCs, LDH growth readout, 72 h; at 2 µM; stronger effect = higher value
[2] = human hepatoma cell viability loss – ATP luminescence, cytotoxicity control for P. falciparum antimalarial project, primary screen (AID 2303;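 active = inhibition above 50%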;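 note: 0% = DMSO wells and 100% = digitonin-killed cells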); conditions: HepG2 viability, 24-48 h, at 10 µM, stronger effect = higher value
[3] = target: L-lactate dehydrogenase (Plasmodium falciparum (isolate CDC / Honduras)) (UniProt Q27743); assay: PfLDH activity inhibition – cell lysate, 3D7 strain, counter-screen for P. falciparum growth inhibition project (AID 2304);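 note: 0% = vehicle and 100% = reference inhibitor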; conditions: P. falciparum 3D7 crude extract, LDH APAD/NBT absorbance; at 2 µM; stronger effect = higher value
[4] = inhibition of 3D7 malaria parasite growth – strain 3D7 (AID 2306);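 note: 0% = DMSO wells and 100% = chloroquine plus artemisinin control wells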; conditions: P. falciparum 3D7 erythrocytic growth, LDH absorbance, 72 h; at 2 µM; stronger effect = higher value
[5] = target: Calcium-dependent protein kinase 1 (Plasmodium falciparum (isolate 3D7)) (UniProt P62344); assay: PfCDPK1 kinase inhibitors, biochemical, TCAMS library (AID 1159585; cut-off not given, nearly all actives have IC50 up to about 0.98 µM;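 note: inhibitors leave more ATP so luminescence rises with inhibition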); conditions: recombinant PfCDPK1, Kinase-Glo ATP depletion luminescence
[6] = target: Plasmodium falciparum protein kinase 6 (PK6, PF3D7_1337100) (UniProt Q8IDW1); assay: PfPK6 kinase inhibitors, biochemical, TCAMS library (AID 1159586); conditions: recombinant PfPK6, Kinase-Glo ATP depletion luminescence
[7] = target: Protein kinase 7 (PK7), Plasmodium falciparum 3D7 (PF3D7_0213400) (UniProt Q7YTF7); assay: inhibition of Plasmodium PK7 catalytic activity – biochemical, TCAMS antimalarial set, Kinase-Glo luminescence (AID 1159587); conditions: recombinant PfPK7, Kinase-Glo ATP depletion luminescence
[8] = target: Calcium-dependent protein kinase 4 (Plasmodium falciparum (isolate 3D7)) (UniProt Q8IBS5); assay: PfCDPK4 kinase inhibitors, biochemical, TCAMS library (AID 1159588; cut-off not given, nearly all actives have IC50 up to about 0.91 µM); conditions: recombinant PfCDPK4, Kinase-Glo ATP depletion luminescence
Calcium-dependent protein kinase 4 (Plasmodium falciparum (isolate 3D7)), sequence (Q8IBS5 whole entry, looked up): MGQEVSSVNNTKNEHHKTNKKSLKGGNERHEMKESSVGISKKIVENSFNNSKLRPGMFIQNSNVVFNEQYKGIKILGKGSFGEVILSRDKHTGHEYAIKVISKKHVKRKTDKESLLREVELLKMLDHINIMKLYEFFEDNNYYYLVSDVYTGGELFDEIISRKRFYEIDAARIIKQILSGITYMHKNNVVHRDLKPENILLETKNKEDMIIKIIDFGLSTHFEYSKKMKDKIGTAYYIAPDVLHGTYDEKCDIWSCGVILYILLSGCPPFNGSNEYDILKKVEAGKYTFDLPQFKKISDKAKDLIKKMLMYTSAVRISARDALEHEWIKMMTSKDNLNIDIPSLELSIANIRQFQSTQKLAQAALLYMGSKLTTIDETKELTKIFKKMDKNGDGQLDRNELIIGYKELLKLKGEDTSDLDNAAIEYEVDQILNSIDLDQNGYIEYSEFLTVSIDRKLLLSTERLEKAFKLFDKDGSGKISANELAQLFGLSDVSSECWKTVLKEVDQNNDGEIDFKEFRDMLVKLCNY

Plasmodium falciparum protein kinase 6 (PK6, PF3D7_1337100), sequence (Q8IDW1 1-305): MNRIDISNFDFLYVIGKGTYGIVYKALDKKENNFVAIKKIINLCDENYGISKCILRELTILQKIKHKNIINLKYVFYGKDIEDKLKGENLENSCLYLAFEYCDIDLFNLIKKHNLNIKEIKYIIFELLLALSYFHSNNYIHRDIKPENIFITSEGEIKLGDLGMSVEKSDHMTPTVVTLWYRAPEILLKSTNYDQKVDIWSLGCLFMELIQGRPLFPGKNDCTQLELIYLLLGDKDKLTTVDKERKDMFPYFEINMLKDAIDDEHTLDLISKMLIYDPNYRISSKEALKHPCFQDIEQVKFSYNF
Calcium-dependent protein kinase 1 (Plasmodium falciparum (isolate 3D7)), sequence (P62344 whole entry, looked up): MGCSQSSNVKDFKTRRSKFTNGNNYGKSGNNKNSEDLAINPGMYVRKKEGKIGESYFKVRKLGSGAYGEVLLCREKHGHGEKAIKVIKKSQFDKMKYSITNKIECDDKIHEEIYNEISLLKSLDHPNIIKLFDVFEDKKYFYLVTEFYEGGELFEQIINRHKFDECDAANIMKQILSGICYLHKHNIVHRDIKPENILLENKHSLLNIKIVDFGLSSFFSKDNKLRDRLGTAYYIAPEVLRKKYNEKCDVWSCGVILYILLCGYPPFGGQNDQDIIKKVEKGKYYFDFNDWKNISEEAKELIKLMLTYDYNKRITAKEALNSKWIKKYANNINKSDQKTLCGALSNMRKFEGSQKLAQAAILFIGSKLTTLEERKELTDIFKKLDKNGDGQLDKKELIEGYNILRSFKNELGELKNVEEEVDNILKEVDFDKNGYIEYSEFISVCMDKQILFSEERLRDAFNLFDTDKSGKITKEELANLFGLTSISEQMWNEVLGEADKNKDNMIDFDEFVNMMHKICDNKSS
L-lactate dehydrogenase (Plasmodium falciparum (isolate CDC / Honduras)), sequence (Q27743 whole entry, looked up): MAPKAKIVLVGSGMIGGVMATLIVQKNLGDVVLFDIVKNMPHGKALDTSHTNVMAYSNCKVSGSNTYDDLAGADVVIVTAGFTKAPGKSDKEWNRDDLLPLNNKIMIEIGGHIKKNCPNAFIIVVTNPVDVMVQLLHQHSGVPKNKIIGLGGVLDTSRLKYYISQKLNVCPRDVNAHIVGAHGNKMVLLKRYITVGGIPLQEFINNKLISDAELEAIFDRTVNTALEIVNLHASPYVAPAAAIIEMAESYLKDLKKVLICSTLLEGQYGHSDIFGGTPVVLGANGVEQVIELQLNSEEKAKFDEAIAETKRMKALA
Protein kinase 7 (PK7), Plasmodium falciparum 3D7 (PF3D7_0213400), sequence (Q7YTF7 1-343): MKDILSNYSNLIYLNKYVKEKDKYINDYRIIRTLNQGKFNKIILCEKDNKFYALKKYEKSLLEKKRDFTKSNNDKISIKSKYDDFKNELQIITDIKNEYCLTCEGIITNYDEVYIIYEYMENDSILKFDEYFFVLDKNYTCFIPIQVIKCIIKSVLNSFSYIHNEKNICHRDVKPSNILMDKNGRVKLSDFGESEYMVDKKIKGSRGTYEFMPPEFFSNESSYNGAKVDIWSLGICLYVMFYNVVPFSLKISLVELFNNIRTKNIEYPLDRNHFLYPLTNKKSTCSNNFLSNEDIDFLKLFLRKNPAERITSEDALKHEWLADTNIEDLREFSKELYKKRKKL

Compound	growth inhibition [1]	inhibition [2] [%]	inhibition [3] [%]	growth inhibition [4]	outcome [5]	outcome [6]	outcome [7]	outcome [8]
COc1ccc(CCNCc2ccc3nc(N)c(C)cc3c2)cc1	15%	-1	3	100% (active)	inactive	inactive	inactive	inactive
O=C(/C=C/c1cc(F)c(F)cc1F)N1CCC(CN2CCC(c3c[nH]c4ccccc34)CC2)CC1	3%	26	1	93% (active)	inactive	inactive	inactive	inactive
O=C(/C=C/c1ccc(Cl)cc1Cl)NC1CCC(CN2CCC(c3c[nH]c4ccccc34)CC2)CC1 (stereo unspecified)	79% (active)	37	7	101% (active)	inactive	inactive	inactive	inactive
CCCCCC(C)C(C)c1cc(O)c2c3c(c(=O)oc2c1)CN(Cc1ccccc1)CC3 (stereo unspecified)	47%	4	-2	99% (active)	inactive	inactive	inactive	inactive
CCCCCC(C)C(C)c1cc(O)c2c(c1)O[C@@]1(C(C)C)CC(O)[C@H](C)[C@@H]2C1 (stereo partly specified)	87% (active)	1	-3	93% (active)	inactive	inactive	inactive	inactive
CC[C@H]1CN2CC[C@@H]1C[C@H]2[C@H](O)c1cc(N2CCCC(C)(C)C2)nc2ccc(OC)cc12	72% (active)	25	3	101% (active)	inactive	inactive	inactive	inactive
O=C(NC1CCC(N2CCC3(CC2)C(=O)NCN3c2ccccc2)CC1)c1cc2ccccc2[nH]1 (stereo unspecified)	40%	-2	1	98% (active)	inactive	inactive	inactive	inactive
COc1cc(C(=O)NC2CCC(CN3CCC(c4c[nH]c5ccccc45)CC3)CC2)cc(Cl)n1 (stereo unspecified)	45%	33	-1	99% (active)	inactive	inactive	inactive	inactive
Cc1ccc(CC(C)NCC(O)c2cccc(Cl)c2)cc1F (stereo unspecified)	88% (active)	1	-2	95% (active)	inactive	inactive	inactive	inactive
CN(C)c1cccc(NC(=O)N[C@H]2N=C(c3ccccc3)c3ccccc3N(CC(=O)N3CCCC3)C2=O)c1	98% (active)	-5	-4	98% (active)	inactive	inactive	inactive	inactive
O=C(CC1CCCC1)N(CC1CCN(Cc2ccc(C(F)(F)F)cc2)CC1)c1ccc(N2CCOCC2)c(F)c1	97% (active)	10	-1	92% (active)	inactive	inactive	inactive	inactive
COCCNCc1cccc(-c2ccccc2CN(C(=O)Nc2ccccc2)C2CCN(Cc3ccccc3)CC2)c1	51% (active)	30	1	96% (active)	inactive	inactive	inactive	inactive
